Source: PubChem BioAssay (The Scripps Research Institute Molecular Screening Center)
TEAD-YAP block: TEAD-YAP interaction inhibition | 1.4% of 640,000 active | HEK-TIYL cells, TEAD-Gal4/YAP UAS-luciferase luminescence | inhibition, % at 9.12 µM; in the data active = inhibition above about 32%;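 note: 0% = median of test compound wells and 100% = reference inhibitor wells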
FBW7 activator: human FBW7 E3 ligase activation, primary screen | Q969H0 | AlphaScreen FBW7–phospho-cyclin E peptide binding, activator screen | normalized activity (activation), % at 26.1 µM | 0.13% of 650,000 active | AID 1259310; in the data active = normalized activity above about 1.9%;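 note: purified mutant Fbw7 with reduced substrate affinity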
GPR151 activ: activators of human GPR151; PathHunter beta-arrestin GPR151 cells, luminescence; Q8TDV0; 1% of 650,000 active; AID 1508602; activation, % at 11.2 µM; in the data active = activation above about 4.9%;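 note: 0% = median of compound wells and 100% = cells with positive control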
MITF inh: human MITF inhibition, primary screen | O75030 | inhibition, % at 2.6 µM | 0.91% of 650,000 active | AlphaScreen MITF homodimerization, bead proximity signal | AID 1259374; in the data active = inhibition above about 50%;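 note: 0% = vehicle wells with protein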
GPR151 confirm: confirmation of human GPR151 activators; shares compounds with GPR151 activ; GPR151 PathHunter beta-arrestin cells, luminescence, 90 min; % of EA-reagent control over plate median; activation, % at 11.2 µM; 6,700 tested, under 10 active; AID 1508609;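 active = mean percent activation across replicates above the confirmation screen cutoff of 4.91%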
GPR119 counter: activates human GPR119 in a GPR151 counter-screen | GPR119 PathHunter beta-arrestin cells, luminescence, 90 min; 0 = compound-well median, 100 = enzyme-acceptor control | shares compounds with GPR151 activ | activation, % at 11.2 µM | 0.3% of 6,700 active;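 active = mean percent activation in the counterscreen above 29.09%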;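 note: counterscreen on off-target GPR119 to flag nonselective hits from the GPR151 activator screen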
Target sequence (Q8TDV5 whole entry, looked up): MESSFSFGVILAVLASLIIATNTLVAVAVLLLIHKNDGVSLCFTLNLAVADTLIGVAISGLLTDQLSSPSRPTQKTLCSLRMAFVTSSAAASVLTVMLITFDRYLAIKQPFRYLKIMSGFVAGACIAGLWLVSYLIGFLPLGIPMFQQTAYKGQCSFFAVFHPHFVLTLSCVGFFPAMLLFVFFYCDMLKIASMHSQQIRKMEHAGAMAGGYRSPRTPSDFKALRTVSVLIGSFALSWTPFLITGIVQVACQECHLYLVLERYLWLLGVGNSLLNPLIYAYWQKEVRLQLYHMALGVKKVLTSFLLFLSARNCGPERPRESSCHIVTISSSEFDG
* hit, by the source's call; . = no result shown; ! = not active in a repeat. In the library only some 3.5% were active in any assay of this set; here they are far more common.

SMILES	TEAD-YAP block	FBW7 activator	GPR151 activ	MITF inh	GPR151 confirm	GPR119 counter
CS(=O)(=O)N(CC(=O)N1CCN(c2ccc(F)cc2)CC1)c1ccc(Cl)cc1	-2	0	5.6*	6	0	-3
COc1ccc(N2C(=O)CC(NCCNC(=O)c3ccc(Cl)cc3)C2=O)cc1 (centres undefined)	3	0	18*	7	0	12
CCCCC[C@@](C)(O)/C=C/[C@@H]1C(C/C=C\CCCC(=O)O)[C@@H](O)C[C@H]1O (some centres undefined)	.	.	7.1*	10	0	7
CC(=O)N1CCC(N(C(=O)Nc2cccc(Cl)c2C)C(C)C)CC1	-1	0	0	4	.	.
CC(C)[C@@H](OCc1ccccc1)[C@H](C)/C=N/O[C@H](C)c1cn([C@H](CO)Cc2ccccc2)nn1	.	0	6.1*	-1	0	5
CCCCN(CC)C(=O)c1c[nH]c2ccc(S(=O)(=O)N(C)c3ccc(Cl)cc3F)cc2c1=O	6	0	8.3*	0	0	-11
O=C(CCC(=O)Nc1ccc(Cl)cc1)Nc1ccc(Cl)cc1	1	0	-1	-9	.	.
COC(=O)C1=C(C)N(c2ccc(C(C)C)cc2)C(=O)/C1=C\c1ccco1	29	0	6.0*	11	0	12
COc1cccc(C(=O)Nc2cc(C)on2)c1	-20	0	-4	4	.	.
COc1ccccc1N1CCN(C2CCCN(Cc3ccc4nonc4c3)C2)CC1 (centres undefined)	14	0	8.0*	0	1	-4
CCN(CC)S(=O)(=O)c1ccc(OCc2ccccc2C#N)c([N+](=O)[O-])c1	7	0	5.0*	-9	0	1
C=CCN1C(=O)/C(=C\c2cc(Cl)c(O)c(Cl)c2)C(=O)NC1=S	1	0	0	6	.	.
COc1ccc(CCNc2cc(-c3ccc(C(=O)N4CCN(C)CC4)cc3)ncn2)cc1	3	0	0	2	.	.
O=C1NC(=O)C(=Cc2cc(Cl)ccc2OCc2cccc(F)c2)C(=O)N1	-5	-1	-1	11	.	.
COC(=O)COc1ccc(S(=O)(=O)Nc2ccc(C(N)=O)cc2)cc1C	3	0	-1	-8	.	.
Oc1oc(-c2ccccc2Br)nc1C=Nc1ccccc1Cl	3	0	5.0*	-7	0	3
COc1ccc2c(C)nc(N3CCC(NCCCOC(C)C)CC3)nc2c1	-2	0	-1	15	.	.
COc1ccc(N2CCN(C(=O)c3ccc(OC(C)=O)cc3)CC2)cc1	-1	0	-1	14	.	.
Cc1c(C(=O)N/N=C/c2cccc([N+](=O)[O-])c2)[nH]c2c([N+](=O)[O-])cccc12	-7	0	5.2*	1	0	-9
COc1ccccc1C(=O)NC(=S)NNC(=O)c1ccccc1C	-8	0	0	17	.	.
O=C1COc2cc(-c3c(NC4CCCCC4)c(=O)c3=O)ccc2N1	-6	0	14*	4	0	-2
CSc1nnc(C(C)(C)C)c(=O)n1/N=C/c1ccccc1[N+](=O)[O-]	6	0	0	11	.	.
C=CCNC(=O)c1ccccc1NS(=O)(=O)c1ccc2c(c1)OCCO2	-9	0	0	-9	.	.
CCOC(=O)C1CCCN(CCC(=O)Nc2ccccc2)C1 (centres undefined)	4	0	1	11	.	.
Cc1cc(NC(=O)c2cc3ccccc3oc2=O)n(-c2nc3ccccc3[nH]2)n1	9	0	8.1*	-6	0	5
CC(C)(C)C(=O)CSc1nc2cc(C(=O)N3CCCCC3)ccc2c(=O)n1CCc1ccccc1	3	0	0	11	.	.
O=C(COc1ccccc1)n1nc(NCc2ccccc2)nc1NCc1ccccc1	-3	0	8.8*	4	0	4
CCn1c2cc(C)oc2c2cn[nH]c(=O)c21	2	0	0	8	.	.
O=C(CN1CCN(CC(=O)Nc2ccccc2F)CC1)Nc1cccc(F)c1	10	1	6.2*	13	1	3
